Our source for the binding signal values is article PMC7862700, “An all-to-all approach to the identification of sequence-specific readers for epigenetic DNA modifications on cytosine”.

Holding throughout (assay): DAPPL (digital affinity profiling via proximity ligation, sequencing); 10 mM Tris-HCl pH 7.5, 50 mM NaCl, 1 mM DTT, 4% glycerol, room temperature, 30 min; GST-TFs on glutathione beads, 16-mer random dsDNA library, 0.1% formaldehyde crosslink after washing; high values mean tight binding
One test deals with T1, FLI1 (Homo sapiens, UniProt Q01543 1-452).
T1 sequence: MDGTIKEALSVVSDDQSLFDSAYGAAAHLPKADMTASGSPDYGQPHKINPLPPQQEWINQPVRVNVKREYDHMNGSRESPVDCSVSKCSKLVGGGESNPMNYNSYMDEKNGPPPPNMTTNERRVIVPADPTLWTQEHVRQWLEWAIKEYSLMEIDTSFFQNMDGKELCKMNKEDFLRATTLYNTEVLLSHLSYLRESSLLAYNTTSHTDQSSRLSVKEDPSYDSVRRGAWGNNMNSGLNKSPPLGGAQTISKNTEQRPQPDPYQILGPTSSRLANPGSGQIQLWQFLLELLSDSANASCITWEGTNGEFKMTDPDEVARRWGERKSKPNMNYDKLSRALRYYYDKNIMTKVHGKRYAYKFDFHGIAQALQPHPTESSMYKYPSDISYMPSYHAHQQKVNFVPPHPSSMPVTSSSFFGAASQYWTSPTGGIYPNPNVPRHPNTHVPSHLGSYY
As to conditions: protein: recombinant; tags: N-terminal GST; dsDNA, one strand shown. In a few lines: (§1)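 The binding signal reported is, for every hexamer, its read frequency for a factor over its read frequency for the tag-only sample. Reads came from pools of yeast-expressed, GST-fused human transcription factors on glutathione beads, barcoded with DNA and mixed with that sample, which were incubated with 200 nmole of a random double-stranded 16-mer DNA library in Tris/NaCl/DTT/glycerol buffer at room temperature for 30 min. After washing, the pools were crosslinked with 0.1% formaldehyde, proximity-ligated with BsaI/T4 ligase for 1 h at 37 °C, PCR-amplified and sequenced on an Illumina NextSeq500.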

The target in the next test is T2, ELK1 (Homo sapiens, UniProt P19419 1-428).
T2 sequence: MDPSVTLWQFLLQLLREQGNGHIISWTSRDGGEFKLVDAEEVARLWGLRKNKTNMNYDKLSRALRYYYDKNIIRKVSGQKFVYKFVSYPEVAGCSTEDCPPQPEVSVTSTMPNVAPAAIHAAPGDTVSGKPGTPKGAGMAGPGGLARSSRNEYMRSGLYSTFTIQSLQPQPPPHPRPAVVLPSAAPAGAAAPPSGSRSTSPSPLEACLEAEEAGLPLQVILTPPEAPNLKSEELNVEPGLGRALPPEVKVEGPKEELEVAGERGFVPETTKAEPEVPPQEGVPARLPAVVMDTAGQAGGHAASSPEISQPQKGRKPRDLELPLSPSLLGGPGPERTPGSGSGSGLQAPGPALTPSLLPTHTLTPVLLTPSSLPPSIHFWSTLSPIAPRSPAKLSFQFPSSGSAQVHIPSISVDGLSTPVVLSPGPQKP
The note with it: protein: recombinant; tags: N-terminal GST; dsDNA, one strand shown. The gist of the method:
as §1

The target of another test is T3, GABPA (Homo sapiens, UniProt Q06546 1-454).
T3 sequence: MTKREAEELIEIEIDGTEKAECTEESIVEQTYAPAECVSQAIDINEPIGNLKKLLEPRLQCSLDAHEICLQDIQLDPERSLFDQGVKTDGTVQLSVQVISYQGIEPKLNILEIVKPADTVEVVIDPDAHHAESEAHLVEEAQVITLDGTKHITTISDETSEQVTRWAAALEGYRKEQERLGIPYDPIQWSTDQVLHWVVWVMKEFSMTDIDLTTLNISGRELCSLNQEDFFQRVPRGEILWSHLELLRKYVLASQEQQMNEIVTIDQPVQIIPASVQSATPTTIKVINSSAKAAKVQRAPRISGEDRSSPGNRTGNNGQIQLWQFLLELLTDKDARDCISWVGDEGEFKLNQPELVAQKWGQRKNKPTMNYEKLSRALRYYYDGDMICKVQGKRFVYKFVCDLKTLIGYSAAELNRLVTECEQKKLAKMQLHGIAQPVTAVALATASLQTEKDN
As to conditions: protein: recombinant; tags: N-terminal GST; dsDNA, one strand shown. The gist of the method:
as §1

In a further test the target is T4, ERG (Homo sapiens, UniProt P11308 1-479).
T4 sequence: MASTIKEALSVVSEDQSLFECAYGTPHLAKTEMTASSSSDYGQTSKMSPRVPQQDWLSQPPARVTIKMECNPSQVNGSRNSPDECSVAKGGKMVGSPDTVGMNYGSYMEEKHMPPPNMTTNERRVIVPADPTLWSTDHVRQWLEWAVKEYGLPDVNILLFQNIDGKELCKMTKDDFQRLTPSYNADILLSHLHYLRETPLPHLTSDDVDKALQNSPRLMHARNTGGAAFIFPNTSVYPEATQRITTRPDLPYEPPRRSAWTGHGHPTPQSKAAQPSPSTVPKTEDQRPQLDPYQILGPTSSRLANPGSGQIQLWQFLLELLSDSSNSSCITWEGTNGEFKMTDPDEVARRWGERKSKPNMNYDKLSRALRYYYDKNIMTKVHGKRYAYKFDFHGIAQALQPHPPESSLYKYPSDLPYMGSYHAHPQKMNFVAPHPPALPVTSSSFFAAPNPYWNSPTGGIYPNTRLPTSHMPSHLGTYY
As to conditions: protein: recombinant; tags: N-terminal GST; dsDNA, one strand shown. The gist of the method:
as §1

A further test concerns the target ELF1 (Homo sapiens, UniProt P32519 1-619). As to conditions: protein: recombinant; tags: N-terminal GST; dsDNA, one strand shown. The gist of the method: as §1
The next test concerns the target T5, EHF (Homo sapiens, UniProt Q9NZC4 1-300).
T5 sequence: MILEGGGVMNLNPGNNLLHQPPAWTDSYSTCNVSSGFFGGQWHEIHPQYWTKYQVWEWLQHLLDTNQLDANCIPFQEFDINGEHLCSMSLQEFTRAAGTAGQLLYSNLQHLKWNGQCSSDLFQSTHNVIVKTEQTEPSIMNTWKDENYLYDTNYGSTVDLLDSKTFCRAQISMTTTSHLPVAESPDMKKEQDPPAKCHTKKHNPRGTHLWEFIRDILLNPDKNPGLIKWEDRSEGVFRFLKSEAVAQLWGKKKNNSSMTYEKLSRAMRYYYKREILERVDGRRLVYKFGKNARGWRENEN
The note with it: protein: recombinant; tags: N-terminal GST; dsDNA, one strand shown. The gist of the method: as §1

The target in another test is SPI1 (Homo sapiens, UniProt P17947 1-270). The note with it: protein: recombinant; tags: N-terminal GST; dsDNA, one strand shown. In a few lines: as §1
In another test the target is SPIB (Homo sapiens, UniProt Q01892 1-262). As to conditions: protein: recombinant; tags: N-terminal GST; dsDNA, one strand shown. The gist of the method: as §1
Sequence of SPIB (Q01892 whole entry): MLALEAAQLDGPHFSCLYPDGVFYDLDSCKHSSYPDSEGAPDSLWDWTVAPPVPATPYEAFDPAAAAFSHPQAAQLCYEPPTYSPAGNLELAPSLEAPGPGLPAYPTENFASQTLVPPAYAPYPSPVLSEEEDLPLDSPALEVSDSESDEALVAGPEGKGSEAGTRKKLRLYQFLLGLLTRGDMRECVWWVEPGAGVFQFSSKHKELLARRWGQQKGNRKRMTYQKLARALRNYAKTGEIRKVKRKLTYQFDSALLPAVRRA
Another test deals with T6, ELK3 (Homo sapiens, UniProt P41970 1-407).
T6 sequence: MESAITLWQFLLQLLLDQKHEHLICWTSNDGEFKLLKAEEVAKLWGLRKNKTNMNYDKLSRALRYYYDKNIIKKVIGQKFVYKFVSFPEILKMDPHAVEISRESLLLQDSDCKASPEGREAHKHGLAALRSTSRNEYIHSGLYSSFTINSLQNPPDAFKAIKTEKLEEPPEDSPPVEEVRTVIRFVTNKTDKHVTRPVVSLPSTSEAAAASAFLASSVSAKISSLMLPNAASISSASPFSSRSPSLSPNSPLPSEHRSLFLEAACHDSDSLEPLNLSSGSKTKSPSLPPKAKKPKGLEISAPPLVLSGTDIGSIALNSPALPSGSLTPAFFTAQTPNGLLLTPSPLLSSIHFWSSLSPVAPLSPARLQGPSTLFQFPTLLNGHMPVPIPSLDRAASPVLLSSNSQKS
As to conditions: protein: recombinant; tags: N-terminal GST; dsDNA, one strand shown. The gist of the method:
as §1

Another test addresses T7, FEV (Homo sapiens, UniProt Q99581 1-238).
T7 sequence: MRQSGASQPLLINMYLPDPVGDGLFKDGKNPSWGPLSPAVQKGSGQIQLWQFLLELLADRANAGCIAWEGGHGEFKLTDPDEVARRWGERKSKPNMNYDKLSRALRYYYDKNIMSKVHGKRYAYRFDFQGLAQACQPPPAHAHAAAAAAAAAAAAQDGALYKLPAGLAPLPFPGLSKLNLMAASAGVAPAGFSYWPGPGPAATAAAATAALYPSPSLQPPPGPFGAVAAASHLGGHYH
As to conditions: protein: recombinant; tags: N-terminal GST; dsDNA, one strand shown. The gist of the method:
as §1

The next test has as its target ETV5 (Homo sapiens, UniProt P41161 1-510). As to conditions: protein: recombinant; tags: N-terminal GST; dsDNA, one strand shown. The gist of the method:
as §1

A further test deals with HSF1 (Homo sapiens, UniProt Q00613 1-529). The note with it: protein: recombinant; tags: N-terminal GST; chain copies: 3; dsDNA, one strand shown. In a few lines: as §1
Sequence of HSF1 (Q00613 whole entry): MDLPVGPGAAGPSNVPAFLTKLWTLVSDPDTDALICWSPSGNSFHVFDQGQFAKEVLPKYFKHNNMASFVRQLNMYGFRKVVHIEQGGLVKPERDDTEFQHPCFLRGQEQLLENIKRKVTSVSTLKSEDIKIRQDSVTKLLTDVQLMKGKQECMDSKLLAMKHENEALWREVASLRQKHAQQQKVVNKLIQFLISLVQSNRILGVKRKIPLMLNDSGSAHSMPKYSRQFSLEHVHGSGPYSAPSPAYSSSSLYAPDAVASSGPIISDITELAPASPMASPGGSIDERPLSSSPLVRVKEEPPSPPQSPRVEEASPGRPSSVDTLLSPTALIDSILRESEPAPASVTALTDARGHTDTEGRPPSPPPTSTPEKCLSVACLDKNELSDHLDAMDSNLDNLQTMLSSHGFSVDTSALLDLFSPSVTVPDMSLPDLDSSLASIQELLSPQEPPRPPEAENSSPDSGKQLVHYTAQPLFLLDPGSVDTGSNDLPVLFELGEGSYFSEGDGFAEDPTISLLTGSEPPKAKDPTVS
A further test deals with T8, SPIC (Homo sapiens, UniProt Q8N5J4 1-248).
T8 sequence: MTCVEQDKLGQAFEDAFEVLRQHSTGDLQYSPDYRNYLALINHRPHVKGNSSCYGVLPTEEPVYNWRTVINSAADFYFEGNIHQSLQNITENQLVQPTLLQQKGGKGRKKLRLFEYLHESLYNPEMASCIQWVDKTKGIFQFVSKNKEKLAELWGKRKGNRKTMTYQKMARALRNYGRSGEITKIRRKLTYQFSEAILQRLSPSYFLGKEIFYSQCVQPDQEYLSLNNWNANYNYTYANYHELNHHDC
As to conditions: protein: recombinant; tags: N-terminal GST; dsDNA, one strand shown. The gist of the method:
as §1

For another test, the target named is ELF4 (Homo sapiens, UniProt Q99607 1-663). The note with it: protein: recombinant; tags: N-terminal GST; dsDNA, one strand shown. In a few lines:
as §1

For a further test, the target named is T9, ELK4 (Homo sapiens, UniProt P28324-2 1-405).
T9 sequence: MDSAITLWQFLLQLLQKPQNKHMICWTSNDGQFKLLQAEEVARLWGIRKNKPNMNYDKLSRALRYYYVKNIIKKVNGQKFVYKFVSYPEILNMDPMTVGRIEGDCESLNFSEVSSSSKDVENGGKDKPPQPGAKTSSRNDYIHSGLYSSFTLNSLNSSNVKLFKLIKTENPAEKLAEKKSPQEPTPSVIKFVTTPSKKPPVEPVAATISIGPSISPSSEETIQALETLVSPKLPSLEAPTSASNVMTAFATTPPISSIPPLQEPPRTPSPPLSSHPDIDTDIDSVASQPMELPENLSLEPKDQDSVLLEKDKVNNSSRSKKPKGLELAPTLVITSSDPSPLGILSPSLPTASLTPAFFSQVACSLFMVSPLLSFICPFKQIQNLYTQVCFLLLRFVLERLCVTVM
As to conditions: protein: recombinant; tags: N-terminal GST; dsDNA, one strand shown. In a few lines: as §1

The next test addresses T10, ETV2 (Homo sapiens, UniProt O00321 1-342).
T10 sequence: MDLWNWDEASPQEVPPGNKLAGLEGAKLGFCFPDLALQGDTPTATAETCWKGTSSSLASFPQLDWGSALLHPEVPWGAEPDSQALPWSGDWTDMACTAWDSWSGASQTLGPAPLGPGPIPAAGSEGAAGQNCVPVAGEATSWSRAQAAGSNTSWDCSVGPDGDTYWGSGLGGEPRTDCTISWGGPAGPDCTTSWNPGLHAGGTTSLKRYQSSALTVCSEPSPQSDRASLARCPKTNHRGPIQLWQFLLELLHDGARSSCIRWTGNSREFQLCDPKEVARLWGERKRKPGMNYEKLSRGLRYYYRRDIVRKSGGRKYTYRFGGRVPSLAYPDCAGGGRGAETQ
As to conditions: protein: recombinant; tags: N-terminal GST; dsDNA, one strand shown. In a few lines: as §1

The next test concerns the target CRX (Homo sapiens, UniProt O43186 1-299). As to conditions: protein: recombinant; tags: N-terminal GST; dsDNA, one strand shown. In a few lines:
as §1

For the next test, the target named is ETV1 (Homo sapiens, UniProt P50549 1-477). The note with it: protein: recombinant; tags: N-terminal GST; dsDNA, one strand shown. In a few lines:
as §1

Sequence of CRX (O43186 whole entry): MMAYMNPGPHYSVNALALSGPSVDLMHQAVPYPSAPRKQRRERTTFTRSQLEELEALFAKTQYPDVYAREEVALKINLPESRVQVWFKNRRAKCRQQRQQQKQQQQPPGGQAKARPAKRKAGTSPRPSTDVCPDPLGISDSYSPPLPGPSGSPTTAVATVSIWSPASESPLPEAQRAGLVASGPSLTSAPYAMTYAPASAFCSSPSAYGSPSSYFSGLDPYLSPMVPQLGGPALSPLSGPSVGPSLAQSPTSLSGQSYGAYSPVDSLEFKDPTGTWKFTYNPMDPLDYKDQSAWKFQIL
Sequence of ELF4 (Q99607 whole entry): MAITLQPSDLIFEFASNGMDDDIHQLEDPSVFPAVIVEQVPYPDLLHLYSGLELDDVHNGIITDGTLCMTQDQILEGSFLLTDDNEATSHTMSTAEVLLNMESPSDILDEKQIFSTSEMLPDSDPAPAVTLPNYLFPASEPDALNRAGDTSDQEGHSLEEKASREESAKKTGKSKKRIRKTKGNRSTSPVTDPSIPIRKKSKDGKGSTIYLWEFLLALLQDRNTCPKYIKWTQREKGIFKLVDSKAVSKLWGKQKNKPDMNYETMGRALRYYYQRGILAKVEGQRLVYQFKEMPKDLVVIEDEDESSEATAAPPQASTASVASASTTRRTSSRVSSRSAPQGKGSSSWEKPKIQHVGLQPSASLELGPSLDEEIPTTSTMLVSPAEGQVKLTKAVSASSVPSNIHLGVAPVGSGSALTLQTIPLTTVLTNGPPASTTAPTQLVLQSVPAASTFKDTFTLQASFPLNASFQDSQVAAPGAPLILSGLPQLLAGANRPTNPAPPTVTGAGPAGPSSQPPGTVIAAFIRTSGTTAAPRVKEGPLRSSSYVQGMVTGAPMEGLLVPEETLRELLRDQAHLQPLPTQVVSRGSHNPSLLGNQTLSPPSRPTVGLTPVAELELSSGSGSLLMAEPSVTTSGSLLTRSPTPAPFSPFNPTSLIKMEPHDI
Sequence of ETV5 (P41161 whole entry): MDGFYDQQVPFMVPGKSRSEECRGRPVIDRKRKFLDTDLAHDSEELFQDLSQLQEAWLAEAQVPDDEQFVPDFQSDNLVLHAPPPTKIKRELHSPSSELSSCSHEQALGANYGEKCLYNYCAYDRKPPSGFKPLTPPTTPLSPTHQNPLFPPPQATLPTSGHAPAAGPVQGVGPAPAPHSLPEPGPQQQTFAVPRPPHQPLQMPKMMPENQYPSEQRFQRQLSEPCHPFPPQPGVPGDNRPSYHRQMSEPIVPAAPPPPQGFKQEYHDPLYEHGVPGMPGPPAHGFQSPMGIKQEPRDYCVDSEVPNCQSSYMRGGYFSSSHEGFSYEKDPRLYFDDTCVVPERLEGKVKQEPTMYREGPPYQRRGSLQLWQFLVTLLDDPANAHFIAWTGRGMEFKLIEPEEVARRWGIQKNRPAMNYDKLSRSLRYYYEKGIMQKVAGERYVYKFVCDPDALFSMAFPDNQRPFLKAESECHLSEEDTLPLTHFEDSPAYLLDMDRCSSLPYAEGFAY
Sequence of ETV1 (P50549 whole entry): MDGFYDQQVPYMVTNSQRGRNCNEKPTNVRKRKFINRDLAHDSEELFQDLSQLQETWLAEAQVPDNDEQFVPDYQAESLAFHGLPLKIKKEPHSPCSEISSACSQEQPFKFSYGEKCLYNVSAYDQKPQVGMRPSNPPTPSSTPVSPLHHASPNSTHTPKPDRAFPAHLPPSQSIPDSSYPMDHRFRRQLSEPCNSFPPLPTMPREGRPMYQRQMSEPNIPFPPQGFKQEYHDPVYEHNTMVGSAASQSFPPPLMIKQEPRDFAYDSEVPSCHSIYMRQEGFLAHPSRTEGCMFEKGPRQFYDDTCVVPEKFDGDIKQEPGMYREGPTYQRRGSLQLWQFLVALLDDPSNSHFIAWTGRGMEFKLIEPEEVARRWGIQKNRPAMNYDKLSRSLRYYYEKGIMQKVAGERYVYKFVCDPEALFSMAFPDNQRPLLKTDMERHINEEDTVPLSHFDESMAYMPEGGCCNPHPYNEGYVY
Sequence of ELF1 (P32519 whole entry): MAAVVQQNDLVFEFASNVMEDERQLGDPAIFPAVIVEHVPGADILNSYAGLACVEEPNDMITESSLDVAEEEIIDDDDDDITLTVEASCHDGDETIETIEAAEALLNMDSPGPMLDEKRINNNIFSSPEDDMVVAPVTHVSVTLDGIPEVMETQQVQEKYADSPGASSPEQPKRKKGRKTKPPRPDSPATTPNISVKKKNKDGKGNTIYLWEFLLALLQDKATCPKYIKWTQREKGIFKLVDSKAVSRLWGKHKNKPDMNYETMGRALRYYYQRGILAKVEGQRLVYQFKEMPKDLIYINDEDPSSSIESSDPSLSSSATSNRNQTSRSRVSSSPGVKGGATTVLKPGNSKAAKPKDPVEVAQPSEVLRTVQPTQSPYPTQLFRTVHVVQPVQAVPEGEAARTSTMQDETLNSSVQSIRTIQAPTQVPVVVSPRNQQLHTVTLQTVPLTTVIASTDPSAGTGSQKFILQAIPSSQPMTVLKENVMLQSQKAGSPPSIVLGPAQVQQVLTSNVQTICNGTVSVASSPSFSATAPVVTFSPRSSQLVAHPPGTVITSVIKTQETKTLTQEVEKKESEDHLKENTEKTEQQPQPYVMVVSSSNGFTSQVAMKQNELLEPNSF

As for GGCTAG, the binding signal with FLI1 was 1.07 fold enrichment (6-mer frequency, TF over GST control); with ELK1, 1.11 fold enrichment (6-mer frequency, TF over GST control); in the test with GABPA it was 1.1 fold enrichment (6-mer frequency, TF over GST control); with ERG, 1.1 fold enrichment (6-mer frequency, TF over GST control); with ELF1 it was 1.09 fold enrichment (6-mer frequency, TF over GST control); with EHF, 1.05 fold enrichment (6-mer frequency, TF over GST control). The binding signal was 1.08 fold enrichment (6-mer frequency, TF over GST control) with SPI1; 1.18 fold enrichment (6-mer frequency, TF over GST control) in the test with SPIB; 1 fold enrichment (6-mer frequency, TF over GST control) with ELK3; 1.08 fold enrichment (6-mer frequency, TF over GST control) in the test with FEV; 1.06 fold enrichment (6-mer frequency, TF over GST control) with ETV5; 1.18 fold enrichment (6-mer frequency, TF over GST control) in the test with HSF1. Also, the binding signal with SPIC was 1.2 fold enrichment (6-mer frequency, TF over GST control); with ELF4, 1.1 fold enrichment (6-mer frequency, TF over GST control); with ELK4, 1.22 fold enrichment (6-mer frequency, TF over GST control); with ETV2, 1.15 fold enrichment (6-mer frequency, TF over GST control); with CRX it was 1.05 fold enrichment (6-mer frequency, TF over GST control); with ETV1, 1.03 fold enrichment (6-mer frequency, TF over GST control).
